Drawing on PubChem BioAssay AID504373 (National Center for Advancing Translational Sciences (NCATS), 2011), this text covers fish with circulating GFP thrombocytes for 3 compounds.

Records with an inconclusive call do not appear. Calls of active or inactive are those of the source.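 How the source made its calls: active means fewer circulating green fluorescent tagged thrombocytes in treated fish, with no visible harm to the embryos; inconclusive means compound visibly harmful to the embryos; inactive means no drop in circulating tagged thrombocytes.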

The nature of the first assay: qHTS Assay for Compounds Blocking the Interaction Between CBF-beta and RUNX1 for the Treatment of Acute Myeloid Leukemia: Zebrafish assay for Hematopoiesis, SAR for Probe. Particulars: GFP-cd41 zebrafish embryos, microscopy, 5 days, at 25 µM, stronger effect = lower value. The source says: NIH Chemical Genomics Center [NCGC] NIH Molecular Libraries Probe Production centers Network [MLPCN] MLPCN Grant: X01MH083259-01 Assay Submitter (PI): Paul Liu NCGC Assay Overview: Core Binding Factor (CBF) abnormalities are associated with 20-25% of all acute myeloid leukemias (AML), of which 5-10% are further sub classified as acute myelomonocytic leukemia with eosinophilia, also known as M4Eo in the FAB classification scheme. This subtype of leukemia is usually associated with chromosome 16 inversion (p13:q22). Chromosome 16 inversion results in formation of the fusion oncogene CBFB-MYH11, which encodes the fusion protein CBF-beta-SMMHC. […] It has been hypothesized that the interference of CBF-beta and RUNX1 binding could have therapeutic implications for patients with CBF mediated leukemias. We developed a CBF-beta and RUNX1 binding assay in AlphaScreenTM format and optimized it for high throughput screening to search for inhibitors. The goal of this project is to screen MLPCN's compound collection (MLSMR) for identifying the inhibitors of the interaction between CBF-beta and RUNX1 proteins as research probes. If these probes work well in the animal models, the ultimate goal of this project is to development a new drug treatment for this disease. […] These fish contain a genomic modulation where GFP has been fused to cd41, a marker for thrombocytes, and thus circulating thrombocytes can be easily imaged in anesthetized fish.
Assay protocol: GFP-cd41 zebrafish were kindly provided by the Liu lab. Zebrafish embryos were incubated with compound (<0.1% DMSO final) at 48 hours post fertilization, for 5 days. Embryos were manually scored under a microscope with GFP illumination for circulating GFP-tagged thrombocytes. Keywords: MLSMR, MLPCN, NIH Roadmap, qHTS, NCGC, Core binding factor, CBF, CBF-beta, Acute myeloid leukemia
As for `CCN(CC)CCN1C(=O)CN=C(c2ccccn2)c2cc(Cl)ccc21`, the fish with circulating GFP thrombocytes is 66.7% (active).

`CCN(CC)CCN1C(=O)CN=C(c2ccc[nH]2)c2cc(Cl)ccc21`: the fish with circulating GFP thrombocytes was 45.8% (active).

Consider `CN1C(=O)CN=C(c2ccc[nH]2)c2cc(Cl)ccc21` (tested in a mixture with another compound), for which the fish with circulating GFP thrombocytes was 29.2% (active).

Staying with this assay, now noted: GFP-cd41 zebrafish embryos, microscopy, 5 days, at 50 uM, stronger effect = lower value.
In the case of `CCN(CC)CCN1C(=O)CN=C(c2ccccn2)c2cc(Cl)ccc21`, the fish with circulating GFP thrombocytes came out at 66.7%.

For `CCN(CC)CCN1C(=O)CN=C(c2ccc[nH]2)c2cc(Cl)ccc21`, the fish with circulating GFP thrombocytes was 70.8%.

The compound `CN1C(=O)CN=C(c2ccc[nH]2)c2cc(Cl)ccc21` (tested in a mixture with another compound) returned a fish with circulating GFP thrombocytes of 0%.
